The results in this text go back to PubChem BioAssay AID504834 (National Center for Advancing Translational Sciences (NCATS), 2011).

Molecules are shown by their SMILES. Out of some 320,000 compounds screened, about 22,000 (6.9%) were called active. Not shown: some 27% with an inconclusive outcome. The call rests on the fitted dose curve; in most records, active means well fitted inhibition curve with a large enough effect; inconclusive means small, poorly fitted or top-dose-only effect, or another doubt; inactive means no such curve, though single readings can be large or run the other way. The list comes from a sample in which actives are over-represented; it also holds similar structures and randomly drawn compounds. Entries that show only a call come without a potency.
Potency means the concentration at half of the fitted maximal effect.

This experiment in a line: Primary qHTS for delayed death inhibitors of the malarial parasite plastid, 96 hour incubation. Particulars: P. falciparum luciferase reporter growth; series mostly up to 28.7 µM. In a few lines: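 Two parasite generations (96 h, 37 C, 5% CO2) of compound exposure in infected erythrocytes (0.05% parasitemia, 2% hematocrit). Luciferase-reporter P. falciparum; decreased luminescence indicates inhibited growth, aimed at apicoplast-acting delayed death.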
For the compound `CC(OC(=O)CNC(=O)c1ccco1)C(=O)Nc1ccc(Cl)cn1` (stereo not drawn), the Potency result was “inactive”.
Still for that read-out and setting: the entry for `Cc1nn(-c2ccccc2)c(C)c1/C=N/NC(=O)CSc1nc2ccccc2c(=O)n1-c1ccccc1` is “inactive”; for `O=C(CSc1nc2ccccc2[nH]1)N/N=C/C=C\c1ccccc1[N+](=O)[O-]` it is “inactive”.
`Cc1ccc(-n2c(SCC(=O)N/N=C/C=C/c3ccccc3[N+](=O)[O-])nc3ccccc3c2=O)cc1`: the Potency was 10.4 µM (active).
Consider `O=C(CN1CCN(S(=O)(=O)c2ccc(F)cc2)CC1)NC1CC1`, for which the Potency entry was “inactive”.
Still for that read-out and setting: the entry for `CC(=O)NC(Cc1c[nH]c2ccccc12)C(=O)NCCc1ccccc1` (stereo not drawn) is “inactive”.
On to `CCCc1c(C(=O)Nc2ccc(F)cc2)cnn1-c1ccccc1`, for which the Potency result is “inactive”.
The same measure, in the same setting: the value for `COc1ccc(C2/C=C\CN(S(=O)(=O)c3cccs3)CC(=O)N2Cc2ccc(F)cc2)cc1` (stereo not drawn) was 10.4 µM (active).
Still for that read-out and setting: the entry for `CC(C)Sc1ncnc2c1cnn2-c1ccccc1` is “inactive”; for `CCc1nc(N2CCN(C(C)=O)CC2)c2c3c(sc2n1)CCCC3` it is “inactive”.
As for `Cc1sc2ncn(CC(=O)NCCCC(=O)N3CCN(c4ccccc4F)CC3)c(=O)c2c1C`, the Potency entry is “inactive”.
As for `COc1ccccc1N=C1SC(C)CN1C(=O)C1CCC1` (stereo not drawn), the Potency was 10.4 µM (active).
Consider `Cc1ccc(CN2CCN(c3ncccn3)CC2)c(C)c1`, for which the Potency entry was “inactive”.
Same read-out and setting: the value for `CC[C@]1(O)C[C@@H]2CN(CCc3c([nH]c4ccccc34)[C@@](C(=O)OC)(c3cc4c(cc3OC)N(C)[C@H]3[C@@](O)(C(=O)OC)[C@H](OC(C)=O)[C@]5(CC)C=CCN6CC[C@]43[C@@H]65)C2)C1` was 0.147 µM (active).
Take `O=C(Nc1ccccc1N1CCOCC1)c1csc2c1CCCC2`: the Potency is 10.4 µM (active).
With `CS(=O)(=O)N1CCN(c2ccc(C(=O)NC3C4CC5CC(C4)CC3C5)cc2[N+](=O)[O-])CC1` (stereo not drawn), the Potency was 9.28 µM (active).
Same read-out and setting: the entry for `CCN(CC)S(=O)(=O)c1ccc(OC)c(NC(=O)CCc2c(C)noc2C)c1` is “inactive”; for `O=C(NCCC1=CCCCC1)c1ccc(-n2cncn2)cc1` it is “inactive”.
On to `Cc1ccc(S(=O)(=O)CC(=O)Nc2nnc(C)s2)cc1`, for which the Potency result was “inactive”.
On to `CC(C)c1csc(CN2CCC(CO)(Cc3ccccc3)CC2)n1`, for which the Potency result is “inactive”.
Take `C=CCNc1nc(N)c([N+](=O)[O-])c(NC2CCCCC2)n1`: the Potency was 10.4 µM (active).
On the same count and under the same terms, the value for `Cc1ccc(C(=O)N2CCCC2)c(F)c1F` was “inactive”; that for `O=C(CSc1ncccn1)N1CCCC1` was “inactive”; that for `COc1ccc(CCNC(=O)CCCCn2c(=O)[nH]c3ccccc3c2=O)cc1OC` was “inactive”.
Turning to `CCCOc1ccc(CNC(=O)C2CCN(c3nn4c(=O)cc(C)nc4s3)CC2)cc1`, the Potency is 11.7 µM (active).
On the same count and under the same terms, the entry for `Cc1ccccc1N1CCN(Cc2nc(Cc3ccccc3F)no2)CC1` is “inactive”.
Still for that read-out and setting: the entry for `CC1CCN(CC(=O)c2c[nH]c3ccccc23)CC1` is “inactive”.
For `Cc1cc(C(=O)N/N=C/c2ccccc2[N+](=O)[O-])c(C)o1`, the Potency result is “inactive”.
On the same count and under the same terms, the figure for `CN(NC(=O)c1ccccc1F)c1nc(C(F)(F)F)nc2ccccc12` is 11.7 µM (active).
For `O=C(NC1CCCC1)C1CCN(C(=O)Nc2cccc(Cl)c2)CC1`, the Potency result is “inactive”.
The same measure, in the same setting: the value for `COc1cccc(C(=O)NCCS(=O)(=O)NCC2CCCO2)c1` (stereo not drawn) was “inactive”; that for `O=[N+]([O-])c1ccccc1N/N=C1\CCc2ccccc21` was “inactive”.
On the same count and under the same terms, the entry for `COc1ccc(-n2c(-c3ccccc3)nc3ccccc3c2=O)cc1` is “inactive”; for `COc1cccc(CNC(=O)Cn2c(=O)oc3cc(S(=O)(=O)N4CCCCC4)ccc32)c1` it is “inactive”; for `CC1Cc2nc(SCC(=O)Nc3ccccc3F)n(C)c(=O)c2S1` (stereo not drawn) it is “inactive”.
In the case of `O=C(N/N=C/c1coc2ccccc2c1=O)c1cc2ccccc2o1`, the Potency result was “inactive”.
On the same count and under the same terms, the value for `CCOC(=O)c1c(NC(=S)NC)sc2c1CCCC2` was 8.28 µM (active); that for `COc1ccc(SC[C@H](Cc2ccccc2)N2CCN(CCc3ccccc3)CCC2=O)cc1` was 4.65 µM (active); that for `CCC1CCCCN1C(=S)Nc1ccc(C(C)=O)cc1` (stereo not drawn) was “inactive”.
Turning to `N/C(=N\OC(=O)Cc1ccccc1[N+](=O)[O-])c1ccc(Br)cc1`, the activity change, negative = inhibition was 12.7% [at 5.75 µM] (inactive).
For `Cc1cccc(C(=O)NCc2nnc(SC(C)C(=O)Nc3nnc(C)s3)n2C)c1` (stereo not drawn), the Potency entry is “inactive”.
For the compound `O=C(CCC1CCCCC1)Nc1cc(C(F)(F)F)ccc1N1CCOCC1`, the Potency was 13.1 µM (active).
Turning to `CCOc1ccc(N(CC(=O)NCc2ccc(OC)cc2)S(=O)(=O)c2c(C)noc2C)cc1`, the Potency was 9.28 µM (active).
On to `Cc1ccc(C(=O)OCC(=O)N2CC(C)CC(C)C2)cc1S(=O)(=O)N1CCCCC1` (stereo not drawn), for which the Potency entry was “inactive”.
Take `CCOC(=O)C1(Cc2cccc(OC)c2)CCCN(C(=O)CCSC)C1` (stereo not drawn): the Potency was 0.37 µM (active).
The same measure, in the same setting: the value for `COc1ccc(F)cc1S(=O)(=O)NCC(c1ccc2c(c1)OCO2)N1CCN(C)CC1` (stereo not drawn) was “inactive”.
The same measure, in the same setting: the value for `CC(C)NC(=O)NNc1c(Cl)cncc1Cl` was “inactive”.
On the same count and under the same terms, the entry for `COc1ccccc1NC(=O)C1CCN(C(=O)c2ccc(C(C)(C)C)cc2)CC1` is “inactive”; for `Cc1cccc(NC(=O)C2CCCN(C(=O)Nc3ccc(F)cc3)C2)c1C` (stereo not drawn) it is “inactive”.
As to `CCOC(=O)c1ccccc1NC(=O)COC(=O)C(Cc1c[nH]c2ccccc12)NC(C)=O` (stereo not drawn), the Potency entry is “inactive”.
Same read-out and setting: the entry for `COc1ccc(N2CCN(Cc3cc(=O)oc4ccc5ccccc5c34)CC2)cc1` is “inactive”; for `Cc1ccc(-c2nc3ccccc3[nH]c2=O)cc1` it is “inactive”.
Still for that read-out and setting: the value for `CC[C@]1(O)CC2CN(CCc3c([nH]c4ccccc34)[C@@](C(=O)OC)(c3cc4c(cc3OC)N(C=O)[C@H]3[C@@](O)(C(=O)OC)[C@H](OC(C)=O)[C@]5(CC)C=CCN6CC[C@]43[C@@H]65)C2)C1` (stereo partly drawn) was 0.262 µM (active); that for `COc1ccc(CCC(C)N2CCc3ccccc3C2)cc1` (stereo not drawn) was “inactive”.
The same measure, in the same setting: the entry for `Cc1c(C(=O)NC(C)C2CC3CCC2C3)cccc1[N+](=O)[O-]` (stereo not drawn) is “inactive”.
Take `COC(=O)c1ccc(C(=O)OC)c(NC(=S)N2CCCCC2)c1`: the Potency entry is “inactive”.
In the case of `O=C(c1ccc(S(=O)(=O)N2CCOCC2)cc1)N1CCN(c2ccccc2)CC1`, the Potency result was “inactive”.
Same read-out and setting: the value for `CC(CCN1CCN=C1N(C)C)c1ccccc1` (stereo not drawn) was “inactive”; that for `CC1(C)CC(=O)C2=C(C1)Nc1cc(C(=O)c3ccccc3)ccc1NC2c1ccccn1` (stereo not drawn) was “inactive”.
On the same count and under the same terms, the entry for `Cc1cc(C)cc(NC(=O)CCN2C(=O)c3ccccc3C2=O)c1` is “inactive”; for `O=C1N=C(N2CCc3ccccc3C2)S/C1=C\c1ccc(O)cc1` it is 11.7 µM (active); for `CCOC(=O)c1ccc(NC(=O)CNC(=O)c2ccco2)cc1` it is “inactive”.
Consider `NC(=O)CSc1nnc(NC(=O)c2ccc(Br)o2)s1`, for which the Potency entry is “inactive”.
The same measure, in the same setting: the entry for `Cc1ccc(C(=O)NCC(=O)OCC(=O)Nc2cccc(S(=O)(=O)N3CCCC3)c2)cc1C` is “inactive”; for `O=C1COc2ccc(NC(=O)N3CCN(c4ccc(F)cc4)CC3)cc2N1` it is “inactive”.
Same read-out and setting: the value for `Cc1ccc(C)c(S(=O)(=O)N2CCN(C(=O)Nc3ccccc3)CC2)c1` was “inactive”.
The same measure, in the same setting: the value for `Cc1ccc(C(C)C)c(OCCSc2nc3ccccc3n2CC(=O)O)c1` was 13.1 µM (active); that for `CCOC(=O)c1c(N)sc2c1CCCC2=O` was “inactive”.
For `CN(CC(=O)Nc1cccc(F)c1)C(=O)C1=COCCO1`, the Potency result was “inactive”.
Still for that read-out and setting: the value for `Cc1nc2ccc(S(=O)(=O)NCC(=O)NCCN3CCCCC3C)cc2s1` (stereo not drawn) was “inactive”; that for `COc1cccc(-c2nn(C)c3sc(C(=O)N4CCN(c5ccccc5)CC4)cc23)c1` was “inactive”.
Still for that read-out and setting: the value for `CC(=O)c1c(N2CCOCC2)nc(=S)n(Cc2ccccc2)c1C` was 0.329 µM (active); that for `CCCc1cc(=O)[nH]c(SCC(=O)Nc2sc3c(c2C#N)CCCC3)n1` was “inactive”.
Still for that read-out and setting: the value for `Cc1cc(C(C)(C)C)cc(S(=O)(=O)Nc2ccc(C(=O)O)cc2)c1C` was “inactive”.
Consider `CCOc1ccc(CN2CCN(Cc3ccc4cc(F)ccc4n3)CC2CCO)cc1` (stereo not drawn), for which the Potency is 13.1 µM (active).
On to `COc1ccc(CCNc2nc3ccc(C)cc3n3cnnc23)cc1OC`, for which the Potency entry is “inactive”.
On the same count and under the same terms, the value for `CC(C)C[C@H](NC(=O)N1CCn2c1nc1ccccc12)C(=O)NC1CC1` was “inactive”; that for `Cc1ccc(N=C2SCCCN2C(=O)c2cccc(N3C(=O)CCC3=O)c2)cc1Cl` was “inactive”; that for `Cc1ccc2nc(-c3cccc(Br)c3)cc(C(=O)Nn3cnnc3)c2c1` was “inactive”.
On to `CCC(C)(C)n1nnnc1C(c1ccc(OC)c(OC)c1)N1CCN(C(=O)c2ccco2)CC1` (stereo not drawn), for which the Potency entry was “inactive”.
Consider `COc1ccc(/C=C/C(=O)c2ccc(NS(=O)(=O)c3ccc(C)cc3)cc2)cc1O`, for which the Potency is 11.7 µM (active).
Same read-out and setting: the entry for `CCCS(=O)(=O)N1CCC(CCOc2ccccc2)(C(=O)OCC)CC1` is “inactive”.
The same measure, in the same setting: the value for `CCOC(=O)C1=C(C)N=c2s/c(=C\C(=O)OC)c(=O)n2C1c1ccc(OC)cc1` (stereo not drawn) was “inactive”.
Still for that read-out and setting: the entry for `CCOc1ccc(S(=O)(=O)N2CCN=C2Cc2ccccc2)cc1C` is “inactive”; for `CN(CC(=O)Nc1ccc(Cl)cc1)C(=O)CNC(=O)c1ccc2ccccc2c1` it is “inactive”; for `Cc1onc(-c2ccccc2)c1C(=O)N1CCN(S(=O)(=O)c2ccccc2C(F)(F)F)CC1` it is “inactive”.
Consider `CC1CN(CC(=O)NC(C)c2ccccc2)CC(C)O1` (stereo not drawn), for which the Potency result was “inactive”.
The same measure, in the same setting: the entry for `Cn1c(SCC(=O)c2ccccc2)ncc(C(=O)Nc2ccc(F)cc2)c1=O` is “inactive”; for `NS(=O)(=O)c1ccc2nc(NC(=O)CS(=O)(=O)c3ccc(F)cc3)sc2c1` it is “inactive”.
On the same count and under the same terms, the value for `O=C(NC1CCN(C(=S)NCc2ccco2)CC1)c1ccc(F)cc1` was 2.94 µM (active); that for `CCOC(=O)c1[nH]cnc1C(=O)Nc1ccccc1C` was “inactive”.
As for `COc1ccc(CCNc2nc(C)cc(C)n2)cc1OC`, the Potency result was “inactive”.
For `O=C(NCCN1C(=O)S/C(=C\c2cccnc2)C1=O)c1cccc(OC(F)F)c1`, the Potency entry was “inactive”.
On the same count and under the same terms, the value for `O=C(Nc1ccccc1)C1CC(=O)n2c(nc3ccccc32)N1` (stereo not drawn) was “inactive”; that for `N#Cc1c(-c2ccc(F)cc2)nc(-c2ccccc2)[nH]c1=O` was “inactive”; that for `CCOc1cc(/C=N/NC(=O)c2cccc(S(=O)(=O)N3CCOCC3)c2)ccc1OCC(=O)N(C)C` was “inactive”.
On the same count and under the same terms, the figure for `COc1ccc(CN(C)C(=O)c2cc(-c3ccc(C)cc3C)nc3ccccc23)c(OC)c1OC` is 13.1 µM (active); for `CCN1N=C(c2ccccc2)CCC1=O` it is “inactive”; for `COc1cc(Cl)ccc1OCc1cc(C(=O)N2CC[C@@H]3CCCC[C@H]3C2)no1` it is “inactive”.
On to `Cc1c(NC(=O)C(C)Oc2cccc(Cl)c2)c(=O)n(-c2ccccc2)n1C` (stereo not drawn), for which the Potency entry is “inactive”.
For `CC1CN(C(=O)CCC(=O)NCc2cccnc2)c2ccccc2O1` (stereo not drawn), the Potency entry is “inactive”.
Take `Cc1cc(NC(=O)COc2ccccc2C#N)no1`: the Potency result was “inactive”.
Still for that read-out and setting: the value for `O=C(NCCN1CCOCC1)/C(=C/c1ccc(F)cc1)NC(=O)c1ccccc1` was “inactive”.
